S1P2 blocker: blocks the human S1P2 receptor; O95136; cell-based S1P2 antagonist assay, inhibition at 5 uM; inhibition, % at 5 µM; actives 0.21% (n = 97,000); in the data active = inhibition above about 45%;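 note: CRE beta-lactamase reporter cells expressing human S1P2 stimulated with S1P; 0% = agonist at EC80 alone and 100% = agonist plus reference antagonist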
GALR2 agonist: agonists of human galanin receptor 2 (GALR2); O43603; GALR2-expressing cells, agonist activation read-out; activation, % (test concentration not listed); actives 0.48% (n = 140,000); in the data active = activation above about 5%, passing the limit was not always enough;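 note: 0% = vehicle buffer wells and 100% = reference agonist at full effect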
Target sequence (O43603 whole entry, looked up): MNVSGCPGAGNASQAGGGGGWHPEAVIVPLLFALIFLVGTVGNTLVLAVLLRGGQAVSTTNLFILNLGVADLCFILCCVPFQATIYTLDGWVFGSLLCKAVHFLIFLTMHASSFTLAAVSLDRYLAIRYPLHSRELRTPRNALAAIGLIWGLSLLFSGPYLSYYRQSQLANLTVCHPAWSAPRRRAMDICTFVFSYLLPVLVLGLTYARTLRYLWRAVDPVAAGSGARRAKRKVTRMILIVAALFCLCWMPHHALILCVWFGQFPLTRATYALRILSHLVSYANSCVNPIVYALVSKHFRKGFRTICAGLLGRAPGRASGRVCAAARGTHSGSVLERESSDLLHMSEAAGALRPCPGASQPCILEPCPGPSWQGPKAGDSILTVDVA
GALR2 blocker: blocks the human galanin receptor 2 | O43603 | GALR2-expressing cells, antagonist mode | inhibition, % at 4 µM | actives 0.39% (n = 140,000) | AID 828; in the data active = inhibition above about 27%;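 note: cells stimulated with galanin 1-16 at roughly its EC80; 0% = agonist challenge control and 100% = basal control without agonist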
S1P2 ag: agonists of human S1P2 receptor | activation, % at 4.5 µM | S1P2-expressing cell line, agonist reporter read-out | AID 729 | actives 0.46% (n = 97,000); in the data active = activation above about 16%;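 note: 0% = vehicle low control and 100% = maximal reference agonist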
MRP reversal: compounds reversing MRP-mediated drug resistance; differential viability (reversal), % at 10 µM; actives 0.04% (n = 85,000); H69AR cells + 2 uM doxorubicin, CellTiter-Glo, 72 h;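 active = viability drop by adding the cancer drug above about 55%, with treated viability meeting a 40% cutoff, limit read from the data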;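 note: viability without doxorubicin minus viability with 2 µM doxorubicin for each compound; larger differential means the compound sensitizes cells more to doxorubicin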
MRP-1 activ: MRP-1 activation | H69AR cells + doxorubicin, viability rescue, CellTiter-Glo | viability increase, % at 10 µM | actives 0.61% (n = 140,000) | AID 799;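 active = viability gain under doxorubicin at or above a set limit, the compound median plus 3 SD, cut at about 4.7% in these data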;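 note: MRP-1 overexpressing cells given doxorubicin 25 µM after compound pretreatment; 18-22 h compound pretreatment then 72 h with doxorubicin before readout; 0% = doxorubicin-only wells and 100% = vehicle-treated cells without doxorubicin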
The depositor's hits bear a star; / = no result given. Hits are enriched below; roughly 1.7% of the tested compounds scored in any of these assays.

SMILES	S1P2 blocker	GALR2 agonist	GALR2 blocker	S1P2 ag	MRP reversal	MRP-1 activ
CC1CCN(C(=O)CCNC(=O)Cn2cnc3sc4c(c3c2=O)CCCC4)CC1	-22.1	1.3	-10.8	-0.1	11.6	-2.5
CN(C)c1ccc(NC(=O)c2cccc(N3C(=O)C4C5C=CC(C5)C4C3=O)c2)cc1 (configuration not stated)	-2.2	-3.4	46.9*	-4.0	3.6	-1.9
C/C(=N\OC(=O)c1cccc(C)c1)c1sc(-c2ccccc2)nc1C	12.9	-3.6	3.4	-4.5	/	4.7*
O=C(Nc1ccc2nc(-c3cccnc3)[nH]c2c1)C1CCCCC1	-11.5	-0.7	12.3	1.1	-7.6	-4.9
Cc1[nH]c2ccc(OCc3ccccc3)cc2c1CCN1C(=O)OC(C)(C)C1(C)O (configuration not stated)	-7.9	-2.7	-1.9	-3.2	3.4	-1.8
O=C(/C=C/c1ccc([N+](=O)[O-])cc1)N1CCN(c2ccccc2F)CC1	/	0.2	3.9	/	/	35.2*
CN(C)S(=O)(=O)c1ccc(N2CCCC2)c(C(=O)Nc2nc(-c3cc(F)ccc3F)cs2)c1	/	-0.5	4.5	/	/	-5.1
CCCCC(CCC(=O)NNC(=O)Cc1ccccc1)C(=O)O (configuration not stated)	/	-0.6	-12.1	/	/	-2.6
CC1CCN(c2ccc(C(=O)O)cc2NS(=O)(=O)c2ccc(Br)cc2)CC1	/	-0.7	-6.6	/	/	-2.9
Cc1cccn2c(=O)c3cc(C#N)c(=NC(=O)c4ccncc4)n(CCCOC(C)C)c3nc12	-12.9	2.0	-12.6	17.5*	34.6	-4.1
NS(=O)(=O)c1ccc(N2N=C(c3ccccc3)CC2c2cccc(F)c2)cc1 (configuration not stated)	/	5.9*	-10.8	/	/	-3.6
CCOC(=O)c1ccccc1NC(=O)c1cccs1	0.4	0.5	-1.9	-5.5	12.3	-0.9
CCOC(=O)c1nnc(-c2ccccc2)nc1Oc1ccccc1Cl	-14.9	-1.4	7.2	-3.1	/	5.2*
O=C(N/N=C1\CCc2ccccc21)c1ccccc1O	/	0.6	7.7	/	/	-0.1
CC1=C(C(=O)Nc2ccc(C)cc2C)C(c2ccc(C)o2)NC(=S)N1 (configuration not stated)	/	-2.0	20.7	/	/	-1.7
COc1cc2c(cc1OC)CN(CC(=O)Nc1ccccc1C#N)CC2	4.2	-1.7	5.0	1.0	13.9	-4.2
CCN(C(=O)c1ccc(C(C)(C)C)cc1)c1nnc(Cn2nnc3ccccc32)s1	86.6*	-1.9	16.7	-10.4	-8.3	0.4
O=C(Nc1ncc(Cc2ccc(C(F)(F)F)cc2)s1)c1ccc(-c2cccc([N+](=O)[O-])c2)o1	/	-0.1	1.0	/	/	5.0*
Cc1ccc(CSCc2nnc(SCC(=O)N3CCN(c4ccccc4)CC3)n2C)cc1	4.3	-2.3	2.6	-0.6	/	5.0*
Cc1cccc(C(=O)NNC(=O)CN2C(=O)c3ccccc3C2=O)c1	/	-1.4	0.5	/	/	4.8*
Cc1ccc(CNC(=O)c2cc3c(=O)n4ccccc4nc3n(CC3CCCO3)c2=N)cc1 (configuration not stated)	/	8.3*	-11.8	/	-11.8	-1.2
O=C(NNC(=O)c1cccnc1)Nc1cccc2ccccc12	-57.3	-3.8	11.9	-6.9	/	5.7*
COCCNC(=O)CSc1nnc(CCCN2C(=O)c3cccc4cccc(c34)C2=O)n1-c1ccccc1	/	-0.1	-4.7	/	/	-0.9
Oc1ccccc1/C=N/Nc1ncc(Br)cn1	/	-1.1	8.4	/	/	-2.8
Oc1cccc2ccc(Nc3ccccn3)nc12	/	-1.6	30.4*	/	0.1	-2.3
SMILES	S1P2 blocker	GALR2 agonist	GALR2 blocker	S1P2 ag	MRP reversal	MRP-1 activ
O=C(NCc1cccnc1)c1cn(CCc2ccccc2)nn1	-10.5	-4.8	0.7	-2.4	-3.6	-2.3
Cc1c(NC(=S)NC(=O)C2CCCCC2)c(=O)n(-c2ccccc2)n1C	/	-1.6	0.1	/	/	0.5
COc1cccc(C2=CC(c3ccc(N(C)C)cc3)n3ncnc3N2)c1 (configuration not stated)	-7.6	0.6	8.1	-1.2	12.1	-2.0
CC(=O)/C(C#N)=C1\NC(=O)C(Cc2ccccc2Cl)S1 (configuration not stated)	-11.1	-0.6	0.4	-8.5	3.4	0.9
CCOc1ccc(NC(=O)c2oc3ccccc3c2NC(=O)C2CC2)cc1	/	/	/	/	-11.8	/
Cc1ccc(NC(=O)CC2SC(=O)NC2=O)cc1 (configuration not stated)	/	-0.4	0.1	/	/	1.9
CCOc1ccc(S(=O)(=O)N(CC(=O)N/N=C/c2ccc(-c3ccc([N+](=O)[O-])cc3)o2)c2ccccc2)cc1	61.1*	-1.5	3.1	-16.8	/	-3.9
O=C(NC(=S)Nc1ccccc1N1CCCCC1)c1ccc(-c2cccc([N+](=O)[O-])c2)o1	-8.9	-0.6	-14.4	-2.6	-2.0	8.0*
